Bioassay records: PubChem BioAssay, National Center for Advancing Translational Sciences (NCATS)
Most compounds without a hit are left out; they make up all but 10% or so of the library.
HEK293 tox: kills HEK 293 cells | AID 1345083 | 94,000 tested, 6.6% active | HEK 293 viability, ATP luminescence (CellTiter-Glo), 48-72 h | Potency, µM (titrated, usually from 115 µM), most hits filed as inhibitors; further: nearly all actives have a fitted effect of over 60% in size
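Luminescence from cellular ATP, measured with CellTiter-Glo, indicates HEK 293 viability. Cells plated at 250 cells/well are treated with compound for 48 or 72 hr at 37 degree Celsius before reagent addition.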
hNpr1 antagonist: antagonists of human natriuretic peptide receptor Npr1 | P16066 | HEK293 hNpr1 GloSensor cGMP, ANP-stimulated luminescence | Potency, µM (doses to about 46.3 µM), hits mostly inhibitors | 76,000 tested, 1.6% active; calls by dose curve; further: nearly all actives have a fitted effect of over 60% in size
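HEK293 cells stably expressing human Npr1 and cGMP GloSensor pGS-40F, loaded 2 h with 2% GloSensor reagent, given compound 30 min at room temperature. Luminescence read before and 20 min after 0.1 nM hNppA.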
FLuc inh: blocks purified firefly luciferase enzyme activity | Potency, µM (titrated, usually from 115 µM), most hits filed as inhibitors | 76,000 tested, 2.5% active | P08659 | purified P. pyralis luciferase, luminescence, biochemical; further: nearly all actives have a fitted effect of over 65% in size
Target sequence (P08659 whole entry, looked up): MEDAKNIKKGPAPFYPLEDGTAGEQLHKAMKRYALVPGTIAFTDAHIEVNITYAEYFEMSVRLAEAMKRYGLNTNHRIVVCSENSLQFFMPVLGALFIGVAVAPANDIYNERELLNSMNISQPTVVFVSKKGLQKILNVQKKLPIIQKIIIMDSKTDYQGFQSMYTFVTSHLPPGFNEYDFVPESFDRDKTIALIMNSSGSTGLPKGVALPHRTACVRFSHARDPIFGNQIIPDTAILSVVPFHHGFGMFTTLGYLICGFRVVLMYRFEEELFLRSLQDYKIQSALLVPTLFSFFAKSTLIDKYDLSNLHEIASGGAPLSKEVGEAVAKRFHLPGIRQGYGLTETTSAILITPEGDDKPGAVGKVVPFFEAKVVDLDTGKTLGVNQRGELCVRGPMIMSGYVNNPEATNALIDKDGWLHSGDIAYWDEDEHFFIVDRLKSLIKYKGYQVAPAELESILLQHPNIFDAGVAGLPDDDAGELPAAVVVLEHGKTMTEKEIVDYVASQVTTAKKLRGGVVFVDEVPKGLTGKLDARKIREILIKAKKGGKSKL
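FLuc 10nM, D-luciferin 10uM, ATP 10uM, Mg acetate 10mM, Tris acetate pH 7.5, Tween/BSA; cpd qHTS; enzyme added last; CCD luminescence.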
3T3 cytotox: cytotoxic compounds in NIH 3T3 cells; NIH 3T3 viability, CellTiter-Glo ATP luminescence, 48-72 h; Potency, µM (top dose mostly 96.7 µM), hits mostly inhibitors; 94,000 tested, 4.3% active; further: nearly all actives have a fitted effect of over 55% in size
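NIH 3T3 cells at 400 cells/well received 23 nL of compound by pintool and were incubated 48 or 72 h at 37 °C. Viability was read as ATP-coupled CellTiter-Glo luminescence.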
GPT2 inh: blocks human glutamate pyruvate transaminase 2; Q8TD30; Recombinant GPT2, coupled pyruvate oxidase/HRP Amplex Red fluorescence; Potency, µM (top dose mostly 57.7 µM), hits mostly inhibitors; 100,000 tested, 0.25% active; AID 1671188; further: nearly all actives have a fitted effect of over 60% in size
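Fluorescence of coupled pyruvate oxidase/HRP/Amplex Red system (50uM Amplex, 30 min, dark) reports pyruvate formed by GPT2. Enzyme reaction: 10ng/uL GPT2, 2mM L-alanine, 250uM a-KG, 30 min room temperature, pH 7.5; 50uM AOA control.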
Hits are given with their value; – = inactive; ? = inconclusive; · = no result given; ! = not confirmed by another sample; [ ] = remark or other dose. Unless noted, the call rests on the fitted dose curve; in most records, active means well fitted curve in the direction sought with a large enough effect; inconclusive means small, poorly fitted or top-dose-only effect, or another doubt; inactive means no such curve, though single readings can be large; an effect the other way counts as inactive or inconclusive.

SMILES	HEK293 tox	hNpr1 antagonist	FLuc inh	3T3 cytotox	GPT2 inh
CC(=O)Nc1ccc(S(=O)(=O)N[C@H]2C[C@@H](c3nc(-c4ccccc4)no3)N(C)C2)cc1	40µM	?	?	?	–
CC(C)NC(=O)N1CCCC(c2noc(COc3ccccc3F)n2)C1 (centres undefined)	–	–	–	–	–
COc1ccccc1-c1ccc(CN2CCC(NC(=O)Nc3ccccc3F)C2)cc1 (centres undefined)	28µM	·	·	16µM	·
CC1(c2ccccc2)N(Cc2cccnc2)C(=O)OC12CCN(Cc1ccccc1O)CC2 (centres undefined)	?	–	–	–	–
COc1ccc(-c2cn3c(n2)CO[C@@H](CNC(=O)CCC(=O)O)C3)cc1	–	–	–	–	–
Fc1ccc(-c2cc(-c3cn[nH]c3)c3cncn3c2)cc1	?	–	–	44.7µM	–
O=C(Nc1ccccc1)NC1CCN(Cc2cccc(-c3ccc(F)c(F)c3)c2)CC1	20µM	·	·	15.8µM	–
Cc1noc(C)c1CN1C[C@H]2[C@H](C1)[S+](=O)([O-])C(C)(C)C(=O)N2CCOc1ccccc1	–	–	–	39.8µM	–
O=C(NC1CCCCC1)O[C@@H]1CO[C@H]2[C@@H]1OC[C@@H]2NC(=S)Nc1cccc2ccccc12	?	–	–	?	–
O=C(Nc1cccc(F)c1)[C@@H]1C[C@@H](c2ccc(F)cc2)N([S+](=O)([O-])c2ccccc2)C1	35µM	–	–	?	–
O=C(NC1CCNCC1)c1cc(C2CC2)nc2onc(C3CCCN3)c12 (centres undefined)	–	·	·	–	–
COc1ccc(CN2CC3(CCN(S(=O)(=O)c4ccc(F)cc4)CC3)C2=O)cc1	89µM	–	–	–	–
CNC(=O)c1cc(C2CC2)nc2c1c(C1CCCN1C(=O)Cc1cccc(Cl)c1)nn2C (centres undefined)	?	·	·	–	·
CC1(c2ccccc2)N(Cc2ccccc2F)C(=O)OC12CCN(C(=O)CCc1ccccn1)CC2 (centres undefined)	?	–	–	?	–
COc1cc(F)ccc1-c1cc(-c2cn[nH]c2)c2cncn2c1	?	–	–	31.6µM	–
COc1ccc(-c2cc(-c3ccc(F)cc3OC)cn3cncc23)cc1	?	–	–	?	?
COc1cccc(CC(=O)N2CCCN(C)c3ccccc32)c1	?	–	–	–	–
COCCNC(=O)CCc1c(C)nn(-c2ccc(F)cc2)c1Oc1ccc(F)cc1F	?	–	–	25.1µM	–
O=C(N1CCC(Cc2noc(-c3ccc(F)cc3)n2)C1)C1(c2ccccc2)CC1 (centres undefined)	39.8µM	·	·	?	–
Cn1ncc2c(C(=O)Nc3cccc(Cl)c3)cc(C(C)(C)C)nc21	63µM	·	·	?	–
CN1CCN(c2ncnc3c2CN(C2CCC2)C(=O)CN3C)CC1	–	·	·	?	–
O=C(Cc1c[nH]c2ncc(-c3ccccc3)cc12)NCc1cnccn1	–	–	–	?	–
COC(=O)c1cn([C@H]2CO[C@H]3[C@@H]2OC[C@H]3OC(=O)Nc2ccc(C(C)(C)C)cc2)nn1	–	–	–	–	–
CC1(c2ccccc2)N(Cc2ccccc2C#N)C(=O)OC12CCN(C(=O)Cc1ccc(O)cc1)CC2 (centres undefined)	–	–	–	11.2µM	–
COc1cccc(-c2cccc(C(=O)N3CCN(C(=O)c4ccccc4)CC3)c2)c1	?	·	·	?	–
SMILES	HEK293 tox	hNpr1 antagonist	FLuc inh	3T3 cytotox	GPT2 inh
COc1ccc(-c2cc(-c3ccncc3)c3cncn3c2)cn1	?	–	–	?	–
COc1ccc2nc3n(c2c1)[C@@H](CNS(=O)(=O)Cc1ccccc1)COC3	?	–	–	89µM	–
CN(Cc1ccc(-c2ccccc2)cc1)Cc1cccnc1	?	8.91µM	50.1µM	?	–
COc1ccc(-c2noc(CC3CCN(C(=O)c4cc(OC)cc(OC)c4)CC3)n2)cc1	35.5µM	?	–	?	–
O=C1CN(C(=O)c2cccs2)CC(O)CN1CCc1ccccc1 (centres undefined)	–	·	·	?	·
CCc1nc2c(c(-c3ccc(O)cc3)n1)CN(Cc1ccccc1OC)CC2	44.7µM	–	–	?	–
COc1ccccc1CCC(=O)N1CCN(c2cc(-c3ccc(Cl)cc3)[nH]n2)CC1	?	–	–	31.6µM	–
COc1cc2cc(CN3CCC(N(C)C)C3)c(-c3cccc(Cl)c3)nc2cc1OC (centres undefined)	?	–	?	?	–
COc1ccc(Cn2nc(-c3ccccc3)nc2C2CCC(=O)NC2)cc1 (centres undefined)	?	–	35µM	–	–
CC(C)(C)CC(=O)N1CCN(c2nc(-c3ccccc3)nc3c2CCC3)CC1	–	–	–	–	–
CCOc1ccc(CC(=O)N2[C@@H]3CC[C@H]2CC(NC(=O)c2ccc(F)cc2)C3)cc1 (some centres undefined)	–	–	–	–	–
CCc1nc(CN2CCOC(c3ccc4cc(OC)ccc4c3)C2)no1 (centres undefined)	?	–	39.8µM	?	–[11.5 µM]
Cc1cccc(NC(=O)CC2CCCN(c3cnn(CC4CC4)c(=O)c3)C2)c1 (centres undefined)	?	–	–	25.1µM	–
CC(=O)N1CCC2(CC1)OC(=O)N(Cc1ccccc1)C2(C)c1ccccc1 (centres undefined)	–	–	–	25.1µM	–
C[C@@H]1C(=O)O[C@H]2[C@H]1CC[C@@]1(C)Cc3sc(Nc4ccc(O)cc4)nc3[C@@H](C)[C@H]21	35µM	?	?	63µM	?
CCOc1ccccc1NC(=O)C1c2ccccc2C(=O)N(CCOC)C12CCCCC2 (centres undefined)	–	?	–	?	–
CCc1nc(-c2c3n(c(=O)n(CC(=O)Nc4cc(C)on4)c2=O)CCCC3)no1	–	–	–	–	–
Cc1cnc(NC(=O)c2ccc3c(c2)OCCN(CCC(C)C)C3)s1	?	–	?	?	–
Nc1ccc(-c2ccc(OCCn3ccnc3)cc2)cn1	?	–	–	?	–
Cc1noc2c(NCc3ccncc3)cc(-c3cccc(C(F)(F)F)c3)nc12	71µM	–	–	50µM	–
CCNC(=O)[C@@H]1C[C@H](NC(=O)c2ccc[nH]2)CN1C(=O)CCn1cnnn1	–	–	–	–	–
O=C(NCc1ccco1)C1CCN(C(=O)c2ncn3c2COC(c2ccc(F)cc2)C3)CC1 (centres undefined)	–	–	22.4µM	–	–
Cc1ccc(NC(=O)Nc2cccc(-c3ccc(N4CCOCC4)nn3)c2)cc1	?	?	0.63µM	–	–
COc1cc(OC)cc(OCc2nc3c(n2Cc2ccccc2)C(=O)N(Cc2cccc(Cl)c2)CCN3)c1	39.8µM	–	–	22.4µM	–
CCN1C(=O)CCN(C(=O)NC2CCCCC2)CC12CCOCC2	–	–	–	–	–
